D3 antag = antagonists of human D3 dopamine receptor | P35462 | D3R cells, DiscoveRx beta-arrestin luminescence, antagonist mode; hits give low values | max response, negative = inhibition, % | 2.5% of 360,000 active; in the data active = max response below about -50%; inconclusive = no clear call, values can overlap the other calls; also: % is scaled to controls: 0 for no effect and ±100 for the full control effect
Target sequence (P35462 whole entry, looked up): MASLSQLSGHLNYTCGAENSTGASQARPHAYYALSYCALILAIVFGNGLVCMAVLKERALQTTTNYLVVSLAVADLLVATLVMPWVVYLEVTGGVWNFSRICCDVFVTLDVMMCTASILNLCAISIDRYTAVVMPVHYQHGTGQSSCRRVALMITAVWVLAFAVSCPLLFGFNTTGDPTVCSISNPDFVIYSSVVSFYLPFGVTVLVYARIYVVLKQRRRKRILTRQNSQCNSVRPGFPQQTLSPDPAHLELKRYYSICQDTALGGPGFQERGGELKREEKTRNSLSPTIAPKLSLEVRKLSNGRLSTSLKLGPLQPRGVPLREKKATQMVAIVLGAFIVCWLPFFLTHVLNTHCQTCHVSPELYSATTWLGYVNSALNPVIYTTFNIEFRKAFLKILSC
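Cells expressing the human receptor were seeded at 1500 cells/well, incubated overnight at 37 degrees C in 5% CO2, then exposed to library compounds with dopamine controls for 90 minutes at 37 degrees C before luminescent detection.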
KB-3-1 tox = kills parental KB-3-1 adenocarcinoma cells | AID 1347075 | KB-3-1 viability, CellTiter-Glo ATP luminescence, 72 h | Potency, µM (highest dose often 46.1 µM), most hits filed as cytotoxic | 1.4% of 400,000 active; also: potency is read from the fitted curve at half-maximal effect; % is scaled to controls: 0 for no effect and ±100 for the full control effect; nearly all actives have a fitted effect of over 60% in size
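Viability of parental KB-3-1 cells, measured by CellTiter-Glo luminescence, followed a 72 h incubation at 37 °C with pinned compounds in phenol-red-free DMEM containing 10% FBS.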
KB-V1 MDR tox = KB-V1 MDR subline cytotoxicity; KB-V1 MDR cells viability, CellTiter-Glo, 72 h; AID 1347076; 3.4% of 400,000 active; Potency, µM (titrated, usually from 46.1 µM), usual class: cytotoxic; also: potency is read from the fitted curve at half-maximal effect; % is scaled to controls: 0 for no effect and ±100 for the full control effect; nearly all actives have a fitted effect of over 60% in size
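KB-V1, DMEM (no phenol red) + 10% FBS; cpd pin-transferred, titration series; 72 h, 37 degrees C; CellTiter-Glo, luminescence. Data normalized, curve-fit.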
SW480 rerep = induces DNA re-replication in SW480 colon adenocarcinoma cells; Potency, µM (titrated, usually from 46.1 µM), for the others: at the top dose re-replication activation, most hits filed as activators; SW480 DNA re-replication, Hoechst DNA content imaging, 48 h; 1.8% of 340,000 active; also: potency is read from the fitted curve at half-maximal effect; % of control where 0% means no effect; nearly all actives have a fitted effect of over 55% in size
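250 cells/well; 23 nL cpd via pin tool; 48 hr, 37 C, 5% CO2; Hoechst 40 min; imager read of total nuclear intensity, ex 405/em 500-530 nm.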
DRD3 agonist = D3 dopamine receptor (human) agonism | 0.58% of 410,000 active | P35462 | AID 652048 | D3R DiscoveRx beta-arrestin cells, luminescence, 90 min | max activation, %; in the data active = max activation above about 30%; also: 0% is about no effect
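Agonist-mode cell screen: cells plated at 1500/well and incubated overnight at 37 °C, then exposed to library compounds for 90 min at 37 °C. Detection reagent was added for 30–60 min at room temperature, and luminescence was read.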
MCF10A rereplic = DNA re-replication induction in MCF 10a cells; 2.9% of 350,000 active; MCF 10A DNA re-replication, Hoechst nuclear intensity, 48 h; Potency, µM (titrated, usually from 46.1 µM), for the others: top-dose activity, positive = re-replication, actives largely listed as activators; AID 624296; also: potency is read from the fitted curve at half-maximal effect; % of control where 0% means no effect; nearly all actives have a fitted effect of over 50% in size
Numbers without * were called inactive; i = inactive; ? = inconclusive; / = no result given; [ ] = another dose, or the depositor's remark. This is a sample that favours compounds with a hit; in the whole collection about 8.9% have one here. Unless noted, calls follow the shape of the dose curve; as a rule, active = well fitted curve in the direction sought with a large enough effect; inconclusive = small, poorly fitted or top-dose-only effect, or another doubt; inactive = no such curve, though single readings can be large; an effect the other way counts as inactive or inconclusive.

SMILES	D3 antag	KB-3-1 tox	KB-V1 MDR tox	SW480 rerep	DRD3 agonist	MCF10A rereplic
COCCCn1c(=NC(C)=O)c(C#N)cc2c(=O)n3cccc(C)c3nc21	11	i	i	5.8µM*	14	18µM*
CCc1ccc(C(=O)c2cn(CC(=O)Nc3cccc(OC)c3)c3cc4c(cc3c2=O)OCO4)cc1	/	i	i	/	-13	/
Cc1cc(C)nc(Nc2ccccc2Br)n1	3	i	i	-9%	4	-3%
CCOc1ccc(S(=O)(=O)N2CCCCC2)cc1NC(=O)Cc1ccsc1	0	i	12µM*	-4%	9	3%
CCn1ncc(CN2CCCC(C(=O)c3cccc(OC(C)C)c3)C2)c1C (configuration not stated)	-19	i	i	0%	-7	23µM*
CC/C(=N/NC(=O)c1ccc(Br)o1)c1ccc(Cl)cc1	-3	i	15µM*	-107%	2	1%
Cc1ccc(-c2nnc(Nc3ccc4c(c3)OCO4)c3ccccc23)cc1S(N)(=O)=O	1	i	i	2%	-18	-3%
CC(C)c1onc(C(=O)N2CCN(c3ccccc3)CC2)c1[N+](=O)[O-]	-4	i	i	?	-4	-7%
Cc1ccc(C(=O)N(Cc2ccccc2)C(C)(C)C)cc1C	-19	i	i	-3%	-19	23µM*
CN(Cc1ccccc1)C(=O)c1ccc([N+](=O)[O-])o1	-5	i	?	6.5µM*	2	16µM*
COc1ccccc1N1CCN(CCOc2c(OC)cccc2OC)CC1	-68*	i	i	-1%	-8	5%
CCCn1c2c(c(O)c(C(=O)Nc3nccs3)c1=O)CCCC2	15	i	i	5%	2	?
O=C(/C=C/c1ccc(F)cc1)N1CCN(c2ccccn2)CC1	3	i	i	-12%	1	4%
CN1CCN(c2ncc3c(n2)CCN(Cc2ccccc2Cl)C3)CC1	/	i	i	/	-16	/
Cc1[nH]c2ccccc2c1/C=N/NC(=O)C1CC1(c1ccccc1)c1ccccc1 (configuration not stated)	-13	?	?	?	-4	23µM*
O=C(Cn1c(C(=O)N2CCc3ccccc3C2)cc2sccc21)c1ccccc1	-6	i	?	2%	-14	-2%
CCC(C)Sc1cc(-c2nc3cc(C)ccn3c2NC2CCCCC2)ccc1OC (configuration not stated)	31	?	21µM*	?	5	?
COCCCn1c(=N)c(C(=O)NCC2CCCO2)cc2c(=O)n3ccccc3nc21 (configuration not stated)	0	i	i	6.5µM*	-2	12µM*
Cc1ccc(C(=O)CSc2nnnn2-c2ccccc2)o1	5	i	i	-24%	10	0.41µM*
COc1ccccc1C(=O)NC(C)C(c1cccs1)N1CCN(C)CC1 (configuration not stated)	?	i	18µM*	3%	-25	-9%
CCc1nnc(NC(=O)c2ccc(S(=O)(=O)N(C)Cc3ccccc3)cc2)o1	-1	?	3.7µM*	2.6µM*	-1	-1%
O=C(Nc1ccccc1N1CCCCC1)c1cc(S(=O)(=O)N2CCOCC2)ccc1F	?	?	?	16%	-21	12µM*
Cc1c(C(=O)NCc2ccc(C#N)cc2)sc(=O)n1Cc1ccccn1	19	i	?	/	1	/
Cc1ccc(NC(=O)Cc2ccccc2Cl)cc1S(=O)(=O)N(C)C	1	?	23µM*	15%	6	?
COc1ccc(/C=C2\Sc3ccc(C(=O)N4CCCC4)cc3N(C)C2=O)cc1OC	1	i	i	4µM*	-10	12%
SMILES	D3 antag	KB-3-1 tox	KB-V1 MDR tox	SW480 rerep	DRD3 agonist	MCF10A rereplic
O=C(O)c1cccc(NC(=S)NC(=O)c2ccc(-c3ccccc3)cc2)c1	13	i	i	-6%	7	5%
Cc1cc(C)nc(N2CCC(C(=O)NCc3ccco3)CC2)n1	15	i	16µM*	-7%	16	3%
CC(=O)c1ccc(NC(=O)c2cccc(NC(=O)N3CCSc4ncccc43)c2)cc1	/	i	i	/	7	/
Cc1cc(C(=O)CN2C(=O)c3cccc(N)c3C2=O)c(C)n1Cc1cccs1	-26	i	i	?	-5	2.6µM*
Cc1ccc2nc(-c3ccc(Cl)c(NC(=O)COc4ccc([N+](=O)[O-])cc4)c3)oc2c1	/	i	i	/	3	/
COC(=O)c1sc2cccc(F)c2c1S(=O)(=O)Nc1ccc(C)cc1Cl	/	i	i	/	13	/
COC(=O)c1c(C)sc(-c2c(-c3ccc4c(c3)OCCO4)[nH]c3c2c(=O)[nH]c(=O)n3C)c1O	/	/	/	/	-1	/
Cc1coc2cc3oc(=O)c(CCC(=O)NCCN4CCOCC4)c(C)c3cc12	-12	i	i	0%	11	5%
Cc1sc2nc(C(C)C)nc(SCC(=O)N3CCOCC3)c2c1C	18	i	?	1%	8	18%
COCc1cc(=O)[nH]c(Nc2nc(C)c3ccccc3n2)n1	-20	?	21µM*	?	0	?
O=C(c1cc(N2C(=O)C3C4CCC(C4)C3C2=O)ccc1Cl)N1CCN(c2ccc(F)cc2)CC1 (configuration not stated)	-12	?	2.6µM*	-2%	-4	?
O=[N+]([O-])c1ccc2c(c1)C=C/C2=C\c1ccc(C=S)cc1	/	i	?	/	/	/
CCc1nn(C(CC)C(=O)NCc2ccc(OC)c(OC)c2)c(=O)c2cc3oc(C)cc3n12 (configuration not stated)	/	i	?	/	1	/
CCSc1nnc([C@H](Cc2c[nH]c3ccccc23)NC(=O)OC(C)(C)C)o1	9	i	?	3%	-1	432%[0.0737 µM]
CCOC(=O)C1(CC2CC2)CCN(Cc2cc(Cl)c(O)c(OC)c2)CC1	-3	i	?	-4%	-12	-6%[9.22 µM]
COc1cc2nc(CC(O)c3nc4cc(OC)c(OC)cc4[nH]3)[nH]c2cc1OC (configuration not stated)	/	i	i	/	/	/
